Measurements as given in paper PMC7862700, “An all-to-all approach to the identification of sequence-specific readers for epigenetic DNA modifications on cytosine”.

Key:
Test in all cases: DAPPL (digital affinity profiling via proximity ligation, sequencing); 10 mM Tris-HCl pH 7.5, 50 mM NaCl, 1 mM DTT, 4% glycerol, room temperature, 30 min; GST-TFs on glutathione beads, 16-mer random dsDNA library, 0.1% formaldehyde crosslink after washing; high values mean tight binding
Conditions in all cases: protein: recombinant; tags: N-terminal GST; dsDNA, one strand shown
ERF = biological target: T1, ERF (Homo sapiens, UniProt P50548 1-548)
T1 sequence: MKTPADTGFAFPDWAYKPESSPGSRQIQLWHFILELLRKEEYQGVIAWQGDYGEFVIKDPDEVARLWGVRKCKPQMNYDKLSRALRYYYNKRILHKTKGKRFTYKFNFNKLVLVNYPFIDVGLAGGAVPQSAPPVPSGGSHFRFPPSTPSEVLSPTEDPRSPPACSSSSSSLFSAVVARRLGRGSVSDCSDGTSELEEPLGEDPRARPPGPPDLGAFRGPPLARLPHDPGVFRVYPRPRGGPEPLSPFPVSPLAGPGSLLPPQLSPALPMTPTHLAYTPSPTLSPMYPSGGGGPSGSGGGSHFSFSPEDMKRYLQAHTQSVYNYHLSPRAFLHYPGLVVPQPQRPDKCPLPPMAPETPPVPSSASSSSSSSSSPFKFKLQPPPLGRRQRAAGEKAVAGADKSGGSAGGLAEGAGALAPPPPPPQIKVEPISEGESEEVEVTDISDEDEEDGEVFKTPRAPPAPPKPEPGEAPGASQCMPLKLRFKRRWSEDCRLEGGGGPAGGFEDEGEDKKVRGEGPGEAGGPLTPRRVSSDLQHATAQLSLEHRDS
Method in brief: (§1)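 Human transcription factors were made in yeast as GST fusions, captured on glutathione beads and barcoded with DNA. With a tag-only sample included, the pool was incubated with 200 nmole of a random double-stranded 16-mer DNA library in Tris/NaCl/DTT/glycerol buffer at room temperature for 30 min, then crosslinked with 0.1% formaldehyde after washing, ligated by proximity, amplified and sequenced. For binding signal, each hexamer's read frequency for a factor is divided by its frequency for the tag-only sample.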

ETV3L = biological target: T2, ETV3L (Homo sapiens, UniProt Q6ZN32 1-361)
T2 sequence: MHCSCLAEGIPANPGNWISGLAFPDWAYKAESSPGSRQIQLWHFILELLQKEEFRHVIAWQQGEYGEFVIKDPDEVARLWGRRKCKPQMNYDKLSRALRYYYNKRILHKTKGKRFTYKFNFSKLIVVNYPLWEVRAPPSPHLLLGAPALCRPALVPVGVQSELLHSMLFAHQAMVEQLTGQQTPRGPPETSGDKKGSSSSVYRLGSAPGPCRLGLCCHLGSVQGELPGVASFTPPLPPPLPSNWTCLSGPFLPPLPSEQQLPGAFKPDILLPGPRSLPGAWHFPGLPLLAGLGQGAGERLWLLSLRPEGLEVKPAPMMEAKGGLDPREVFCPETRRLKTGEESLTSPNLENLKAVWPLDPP
Method in brief: as §1

ETS2 = biological target: T3, ETS2 (Homo sapiens, UniProt P15036 1-469)
T3 sequence: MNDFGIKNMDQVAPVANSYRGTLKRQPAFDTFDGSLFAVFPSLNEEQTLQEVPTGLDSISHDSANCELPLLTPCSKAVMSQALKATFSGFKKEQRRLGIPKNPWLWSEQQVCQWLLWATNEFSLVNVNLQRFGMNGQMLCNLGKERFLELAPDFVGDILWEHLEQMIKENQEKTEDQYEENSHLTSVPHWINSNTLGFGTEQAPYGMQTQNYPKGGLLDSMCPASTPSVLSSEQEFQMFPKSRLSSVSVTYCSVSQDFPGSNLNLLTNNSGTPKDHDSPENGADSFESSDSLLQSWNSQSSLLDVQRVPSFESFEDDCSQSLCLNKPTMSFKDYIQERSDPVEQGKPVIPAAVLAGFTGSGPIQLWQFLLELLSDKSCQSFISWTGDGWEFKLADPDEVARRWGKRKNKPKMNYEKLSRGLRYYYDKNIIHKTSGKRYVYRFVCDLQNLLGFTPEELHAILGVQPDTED
Method in brief: as §1

SPDEF = biological target: T4, SPDEF (Homo sapiens, UniProt O95238 1-335)
T4 sequence: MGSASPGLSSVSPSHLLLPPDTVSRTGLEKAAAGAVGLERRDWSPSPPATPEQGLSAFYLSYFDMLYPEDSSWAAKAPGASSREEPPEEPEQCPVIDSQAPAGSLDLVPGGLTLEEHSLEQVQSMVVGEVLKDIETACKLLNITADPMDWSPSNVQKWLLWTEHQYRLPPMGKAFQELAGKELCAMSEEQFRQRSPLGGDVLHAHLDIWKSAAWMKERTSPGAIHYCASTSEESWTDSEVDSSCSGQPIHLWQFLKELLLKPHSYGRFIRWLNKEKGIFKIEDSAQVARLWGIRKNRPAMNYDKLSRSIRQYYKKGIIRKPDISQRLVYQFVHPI
Method in brief: as §1

ETV7 = biological target: T5, ETV7 (Homo sapiens, UniProt Q9Y603 1-341)
T5 sequence: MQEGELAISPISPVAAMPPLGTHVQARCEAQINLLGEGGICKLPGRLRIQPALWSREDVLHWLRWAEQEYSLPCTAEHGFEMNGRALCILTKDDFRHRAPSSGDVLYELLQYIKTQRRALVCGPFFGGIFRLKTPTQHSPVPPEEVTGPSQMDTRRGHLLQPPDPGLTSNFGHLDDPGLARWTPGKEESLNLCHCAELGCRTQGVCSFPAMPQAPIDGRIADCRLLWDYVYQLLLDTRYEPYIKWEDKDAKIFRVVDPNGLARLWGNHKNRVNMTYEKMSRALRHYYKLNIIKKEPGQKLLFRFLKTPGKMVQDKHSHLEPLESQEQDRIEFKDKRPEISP
Method in brief: as §1

ELF5 = biological target: T6, ELF5 (Homo sapiens, UniProt Q9UKW6-2 1-255)
T6 sequence: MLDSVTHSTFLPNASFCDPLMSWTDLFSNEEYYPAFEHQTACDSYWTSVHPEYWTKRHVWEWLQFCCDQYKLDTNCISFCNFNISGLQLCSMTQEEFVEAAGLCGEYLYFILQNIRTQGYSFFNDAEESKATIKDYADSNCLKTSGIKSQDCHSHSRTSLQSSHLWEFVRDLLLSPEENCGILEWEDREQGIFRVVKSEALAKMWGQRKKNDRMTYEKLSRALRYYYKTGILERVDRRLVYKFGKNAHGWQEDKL
Method in brief: as §1

ETV3 = biological target: T7, ETV3 (Homo sapiens, UniProt P41162-2 1-143)
T7 sequence: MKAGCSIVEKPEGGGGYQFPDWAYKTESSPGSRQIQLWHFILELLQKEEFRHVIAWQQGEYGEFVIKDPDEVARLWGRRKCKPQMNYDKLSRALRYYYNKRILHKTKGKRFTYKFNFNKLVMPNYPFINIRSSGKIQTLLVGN
Method in brief: as §1

ETV6 = ETV6 (Homo sapiens, UniProt P41212 1-452)
Method in brief: as §1

Sequence of ETV6 (P41212 whole entry): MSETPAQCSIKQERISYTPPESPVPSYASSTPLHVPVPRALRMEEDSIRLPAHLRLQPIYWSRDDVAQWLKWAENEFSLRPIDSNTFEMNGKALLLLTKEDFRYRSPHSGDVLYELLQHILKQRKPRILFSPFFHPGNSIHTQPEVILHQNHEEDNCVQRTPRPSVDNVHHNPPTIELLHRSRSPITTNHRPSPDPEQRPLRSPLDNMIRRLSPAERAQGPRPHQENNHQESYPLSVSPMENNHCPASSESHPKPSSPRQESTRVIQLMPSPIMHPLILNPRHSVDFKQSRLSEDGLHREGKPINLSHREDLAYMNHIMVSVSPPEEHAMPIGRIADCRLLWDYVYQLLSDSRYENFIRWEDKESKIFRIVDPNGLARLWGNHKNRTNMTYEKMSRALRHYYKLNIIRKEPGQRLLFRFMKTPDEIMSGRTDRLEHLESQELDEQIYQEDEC

GTAAAT was tested, and the binding signal (ERF) was 1.18 fold enrichment (6-mer frequency, TF over GST control), the binding signal (ETV3L) was 1.23 fold enrichment (6-mer frequency, TF over GST control) and the binding signal (ETS2) was 1.18 fold enrichment (6-mer frequency, TF over GST control). For the same sequence, the binding signal (SPDEF) was 1.13 fold enrichment (6-mer frequency, TF over GST control), the binding signal (ETV7) was 1.2 fold enrichment (6-mer frequency, TF over GST control) and the binding signal (ELF5) was 1.12 fold enrichment (6-mer frequency, TF over GST control). The binding signal (ETV3) was 1.13 fold enrichment (6-mer frequency, TF over GST control) and the binding signal (ETV6) was 1.18 fold enrichment (6-mer frequency, TF over GST control).

In the case of CTCTTA, the binding signal (ERF) is reported as 1.45 fold enrichment (6-mer frequency, TF over GST control), the binding signal (ETV3L) is reported as 1.5 fold enrichment (6-mer frequency, TF over GST control) and the binding signal (ETS2) is reported as 1.33 fold enrichment (6-mer frequency, TF over GST control). The binding signal (SPDEF) was 1.24 fold enrichment (6-mer frequency, TF over GST control), the binding signal (ETV7) was 1.28 fold enrichment (6-mer frequency, TF over GST control) and the binding signal (ELF5) was 1.31 fold enrichment (6-mer frequency, TF over GST control). For the same sequence, the binding signal (ETV3) was 1.38 fold enrichment (6-mer frequency, TF over GST control) and the binding signal (ETV6) was 1.39 fold enrichment (6-mer frequency, TF over GST control).

CCTTGG was tested, and the binding signal (ERF) was 1.23 fold enrichment (6-mer frequency, TF over GST control), the binding signal (ETV3L) was 1.3 fold enrichment (6-mer frequency, TF over GST control) and the binding signal (ETS2) was 1.25 fold enrichment (6-mer frequency, TF over GST control). For the same sequence, the binding signal (SPDEF) was 1.25 fold enrichment (6-mer frequency, TF over GST control), the binding signal (ETV7) was 1.22 fold enrichment (6-mer frequency, TF over GST control) and the binding signal (ELF5) was 1.26 fold enrichment (6-mer frequency, TF over GST control). For the same sequence, the binding signal (ETV3) was 1.12 fold enrichment (6-mer frequency, TF over GST control) and the binding signal (ETV6) was 1.24 fold enrichment (6-mer frequency, TF over GST control).

ATTGAT was tested, and the binding signal (ERF) was 1.34 fold enrichment (6-mer frequency, TF over GST control), the binding signal (ETV3L) was 1.31 fold enrichment (6-mer frequency, TF over GST control) and the binding signal (ETS2) was 1.29 fold enrichment (6-mer frequency, TF over GST control). For the same sequence, the binding signal (SPDEF) was 1.32 fold enrichment (6-mer frequency, TF over GST control), the binding signal (ETV7) was 1.23 fold enrichment (6-mer frequency, TF over GST control) and the binding signal (ELF5) was 1.27 fold enrichment (6-mer frequency, TF over GST control). For the same sequence, the binding signal (ETV3) was 1.33 fold enrichment (6-mer frequency, TF over GST control) and the binding signal (ETV6) was 1.24 fold enrichment (6-mer frequency, TF over GST control).

For TATGAA, the binding signal (ERF) was 1.21 fold enrichment (6-mer frequency, TF over GST control), the binding signal (ETV3L) was 1.21 fold enrichment (6-mer frequency, TF over GST control) and the binding signal (ETS2) was 1.27 fold enrichment (6-mer frequency, TF over GST control). The binding signal (SPDEF) was 1.16 fold enrichment (6-mer frequency, TF over GST control), the binding signal (ETV7) was 1.2 fold enrichment (6-mer frequency, TF over GST control) and the binding signal (ELF5) was 1.07 fold enrichment (6-mer frequency, TF over GST control). For the same sequence, the binding signal (ETV3) was 1.17 fold enrichment (6-mer frequency, TF over GST control) and the binding signal (ETV6) was 1.13 fold enrichment (6-mer frequency, TF over GST control).

For TATGTT, the binding signal (ERF) was 1.17 fold enrichment (6-mer frequency, TF over GST control), the binding signal (ETV3L) was 1.2 fold enrichment (6-mer frequency, TF over GST control) and the binding signal (ETS2) was 1.24 fold enrichment (6-mer frequency, TF over GST control). The binding signal (SPDEF) was 1.18 fold enrichment (6-mer frequency, TF over GST control), the binding signal (ETV7) was 1.33 fold enrichment (6-mer frequency, TF over GST control) and the binding signal (ELF5) was 1.24 fold enrichment (6-mer frequency, TF over GST control). The binding signal (ETV3) was 1.26 fold enrichment (6-mer frequency, TF over GST control) and the binding signal (ETV6) was 1.08 fold enrichment (6-mer frequency, TF over GST control).

With CCTATA the binding signal (ERF) was 1.33 fold enrichment (6-mer frequency, TF over GST control), the binding signal (ETV3L) was 1.34 fold enrichment (6-mer frequency, TF over GST control) and the binding signal (ETS2) was 1.42 fold enrichment (6-mer frequency, TF over GST control). For the same sequence, the binding signal (SPDEF) was 1.45 fold enrichment (6-mer frequency, TF over GST control), the binding signal (ETV7) was 1.31 fold enrichment (6-mer frequency, TF over GST control) and the binding signal (ELF5) was 1.39 fold enrichment (6-mer frequency, TF over GST control). For the same sequence, the binding signal (ETV3) was 1.36 fold enrichment (6-mer frequency, TF over GST control) and the binding signal (ETV6) was 1.39 fold enrichment (6-mer frequency, TF over GST control).

With ACTGCT the binding signal (ERF) was 1.27 fold enrichment (6-mer frequency, TF over GST control), the binding signal (ETV3L) was 1.41 fold enrichment (6-mer frequency, TF over GST control) and the binding signal (ETS2) was 1.38 fold enrichment (6-mer frequency, TF over GST control). The binding signal (SPDEF) was 1.26 fold enrichment (6-mer frequency, TF over GST control), the binding signal (ETV7) was 1.4 fold enrichment (6-mer frequency, TF over GST control) and the binding signal (ELF5) was 1.33 fold enrichment (6-mer frequency, TF over GST control). For the same sequence, the binding signal (ETV3) was 1.42 fold enrichment (6-mer frequency, TF over GST control) and the binding signal (ETV6) was 1.33 fold enrichment (6-mer frequency, TF over GST control).

For GTGCTT, the binding signal (ERF) was 1.26 fold enrichment (6-mer frequency, TF over GST control), the binding signal (ETV3L) was 1.14 fold enrichment (6-mer frequency, TF over GST control) and the binding signal (ETS2) was 1.25 fold enrichment (6-mer frequency, TF over GST control). For the same sequence, the binding signal (SPDEF) was 1.37 fold enrichment (6-mer frequency, TF over GST control), the binding signal (ETV7) was 1.3 fold enrichment (6-mer frequency, TF over GST control) and the binding signal (ELF5) was 1.41 fold enrichment (6-mer frequency, TF over GST control). For the same sequence, the binding signal (ETV3) was 1.3 fold enrichment (6-mer frequency, TF over GST control) and the binding signal (ETV6) was 1.37 fold enrichment (6-mer frequency, TF over GST control).
